The record followed here is PubChem BioAssay AID651640 (Broad Institute, 2012).

Out of some 350,000 compounds screened, about 6,000 (1.7%) were called active. Another 5% or so got no clear call; they are omitted. For the sample, actives were picked, then their nearest neighbours and some compounds at random. Unmarked numbers belong to inactive results. Rule as the data show it: active = CPE inhibition above about 20% (passing the limit was not always enough); inconclusive = no clear call, values can overlap the other calls; tested in BHK-21 cells.

This assay can be described thus: protection of cells from dengue 2 killing – plate reader, single concentration, primary screen (AID 651640).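 Also: 0% = median of neutral control wells and 100% = median of positive control wells.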 Conditions: DENV2-infected cells, cytopathic effect rescue, at 9.99 µM, hits give high values.
As to `C[C@@H]1CN([C@@H](C)CO)C(=O)Cc2cc(NC(=O)Nc3ccc(F)cc3)ccc2O[C@@H]1CN(C)S(=O)(=O)c1ccccc1`, the CPE inhibition was 76.2% (active).
As for `O=C(Nc1nccs1)[C@@H]1[C@@H](CO)[C@@H]2Cn3c(ccc(-c4cccnc4)c3=O)[C@@H]2N1CC1CC1`, the figure is -4.43%; as for `N#C[C@H]1N[C@H](CO)[C@H]1c1ccc(-c2cccc(F)c2)cc1`, 3.16%.
With `COc1cccc(NC(=O)CN(C)C(=O)CSC(=S)N2CCCC2)c1`, the CPE inhibition was 31.4% (active).
Take `COc1ccc(C(=O)/C=C/c2cccnc2)c(OC)c1`: the CPE inhibition is -6.66%.
Take `FC(F)(F)c1ccc(-c2cccc3c2C2CC3CCN2Cc2ccccc2)cc1` (centres undefined): the CPE inhibition was -4.78%.
As for `CC(C)NC(=O)N1[C@@H]2CN(C(=O)Nc3ccc(F)cc3)c3ccccc3[C@@H]2[C@@H]1CO`, the figure is 8.2%.
As for `COc1ccc(OC)c(C(C)NC(=S)Nc2ccc(S(=O)(=O)Nc3ncccn3)cc2)c1` (centres undefined), the figure is 49.8% (active).
In the case of `O=C(Nc1ccc(C(F)(F)F)cc1)N[C@@H]1CC[C@H](CCNC(=O)c2ccccc2F)O[C@@H]1CO`, the CPE inhibition is 5.46%.
On to `O=C(C[C@H]1CC[C@@H]2[C@H](COC[C@H](O)CN2Cc2ccccc2F)O1)NC1CCC1`, for which the CPE inhibition was -4.44%.
Take `CN1C(=O)c2cc(NC(=O)c3cnccn3)ccc2OC[C@@H]2O[C@H](CC(=O)O)CC[C@@H]21`: the CPE inhibition was 0.738%.
Turning to `C[C@@H]1CN([C@@H](C)CO)C(=O)c2cc(NC(=O)CCCN(C)C)ccc2O[C@@H](C)CCCCO[C@@H]1CN(C)S(=O)(=O)c1ccc(Cl)cc1`, the CPE inhibition is -4.63%.
Take `Cc1cc(C)n2c(Nc3c(C)cccc3C)c(CCc3ccccc3)nc2n1`: the CPE inhibition is 20.8% (active).
`CO[C@H](CN(C)S(=O)(=O)c1ccc(Cl)cc1)[C@@H](C)CN(Cc1ccccc1Cl)[C@H](C)CO`: the CPE inhibition is 2.31%.
In the case of `C[C@@H](NC(=O)C[C@@H]1CC[C@@H](NC(=O)C2CCOCC2)[C@@H](CO)O1)c1ccccc1`, the CPE inhibition was 11.3%.
In the case of `COc1ccccc1CNC(=O)C[C@H]1CC[C@@H](NC(=O)CN(C)C)[C@@H](CO)O1`, the CPE inhibition is -1.02%.
As for `C[C@H]1CN([C@@H](C)CO)C(=O)c2cccc(NC(=O)Nc3ccccc3)c2O[C@H]1CN(C)C(=O)Nc1cccc2ccccc12`, the figure is 3.97%.
Under `C[C@@H]1CN([C@@H](C)CO)C(=O)c2cc(C3=CCCC3)cnc2O[C@H]1CN(C)Cc1ccccc1F` stands 3.87%; under `COC(=O)CCCCCCC(=O)Nc1ccc(C2OC(CSc3nc(-c4ccccc4)c(-c4ccccc4)o3)CC(c3ccc([N+](=O)[O-])cc3)O2)cc1` (centres undefined), -6.28%; under `COc1ccc(NC(=O)Nc2cccc3c2O[C@H](CN(C)S(=O)(=O)c2ccc(F)cc2)[C@H](C)CN([C@H](C)CO)C3=O)cc1`, -3.75%.
